Assay results taken from PubChem BioAssay (NCI).
About 83,000 compounds went through this panel and 20% of them were active in at least one assay; those are over-represented in the sample as a whole.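 Compound tested at a single concentration for 48 hours in 96-well plates; a percent growth value below 10 was scored as active.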 Calls of active or inactive are those of the source.

Legend:
Test in all cases: NCI-60 one-dose screen, 48 h (100 = growth as untreated, 0 = no growth, -100 = all killed)
Conditions in all cases: 10 µM unless noted
SK-MEL-2 melanoma = system: SK-MEL-2 melanoma
EKVX NSCLC = system: EKVX NSCLC
SN12C renal = system: SN12C renal
UO-31 renal = system: UO-31 renal
TK-10 renal = system: TK-10 renal
ACHN renal = system: ACHN renal
CAKI-1 renal = system: CAKI-1 renal
A498 renal = system: A498 renal
CCRF-CEM leukemia = system: CCRF-CEM leukemia
MOLT-4 leukemia = system: MOLT-4 leukemia

Measured: growth

O=c1[nH]c(NCc2nnnn2-c2ccc(Br)cc2)nc2sc3c(c12)CCCC3
inactive: SK-MEL-2 melanoma 108% | EKVX NSCLC 96.3% | SN12C renal 97.6% | UO-31 renal 77.9% | TK-10 renal 98.1% | ACHN renal 98.9% | CAKI-1 renal 89.6% | A498 renal 84.6% | CCRF-CEM leukemia 90.8% | MOLT-4 leukemia 76.9%

Cc1cc(Cc2cc(C)cc(C(C)(C)C)c2O)c(O)c(C(C)(C)C)c1
inactive: SK-MEL-2 melanoma 68.8% | EKVX NSCLC 26.5% | SN12C renal 28.1% | UO-31 renal 43% | TK-10 renal 52.8% | ACHN renal 34.3% | CAKI-1 renal 31% | A498 renal 90.2% | CCRF-CEM leukemia 28.5% | MOLT-4 leukemia 29.1%

CCCCN(Cc1ccc(C(=O)NO)cc1)C(=O)Nc1ccc(OCCCCCCCCCn2cc(CCCCC(=O)N[C@H](C(=O)N3C[C@H](O)C[C@H]3C(=O)NCc3ccc(-c4scnc4C)cc3)C(C)(C)C)nn2)cc1
inactive: SK-MEL-2 melanoma 90.6% | EKVX NSCLC 72.1% | SN12C renal 31% | UO-31 renal 70.8% | TK-10 renal 87.6% | ACHN renal 105% | CAKI-1 renal 61.7% | A498 renal 66.5% | CCRF-CEM leukemia 13% | MOLT-4 leukemia 14.5%

COc1cccc(-c2cnco2)c1OCc1c(C)c(COc2c(OC)cccc2-c2cnco2)c(C)c(COc2c(OC)cccc2-c2cnco2)c1C
inactive: SK-MEL-2 melanoma 60.9% | EKVX NSCLC 52.8% | SN12C renal 51.4% | UO-31 renal 30.8% | TK-10 renal 28.1% | ACHN renal 29.6% | CAKI-1 renal 88.7% | CCRF-CEM leukemia 94.5% | MOLT-4 leukemia 91.2%
active: A498 renal -13.6%

CN1CCC(=C2c3ccccc3C=Cc3ccccc32)CC1
inactive: SK-MEL-2 melanoma 105% | EKVX NSCLC 91.9% | SN12C renal 79.1% | UO-31 renal 67% | TK-10 renal 112% | ACHN renal 84.4% | CAKI-1 renal 95.5% | A498 renal 99.2% | CCRF-CEM leukemia 53.1% | MOLT-4 leukemia 72.6%

C=C1C(=O)O[C@H]2[C@H]1CC/C(COC(=O)/C=C\C(=O)NCc1ccc(Cn3c(=O)sn(CCCC)c3=O)cc1)=C\CC[C@@]1(C)O[C@@H]21
active: SK-MEL-2 melanoma -54.2% | EKVX NSCLC -48% | SN12C renal -93% | UO-31 renal -100% | TK-10 renal -76.9% | ACHN renal -100% | CAKI-1 renal -78.8% | CCRF-CEM leukemia -26.1% | MOLT-4 leukemia -17.4%
inactive: A498 renal 11.2%

COc1cccc(/C=C2\COc3ccc(O)cc3C2=O)c1OC
active: CCRF-CEM leukemia 2.69%
inactive: SK-MEL-2 melanoma 96.4% | EKVX NSCLC 92.8% | SN12C renal 44.4% | UO-31 renal 58.6% | TK-10 renal 89.3% | ACHN renal 54.6% | CAKI-1 renal 63.4% | A498 renal 90.7% | MOLT-4 leukemia 32.9%

CC(C)n1nc(C#Cc2cccc(NC(=O)c3cccc(C(F)(F)F)c3)c2)c2c(N)ncnc21
inactive: CCRF-CEM leukemia 11.8%
active: SK-MEL-2 melanoma -65.2% | EKVX NSCLC 1.52% | SN12C renal -8.6% | UO-31 renal -51.4% | TK-10 renal -56.8% | ACHN renal -31.9% | CAKI-1 renal -40.9% | A498 renal -80.6% | MOLT-4 leukemia 2.57%

CC(C)OCCCNCC(=O)Nc1ccc(S(=O)(=O)c2ccc(NC(=O)CNCCCOC(C)C)cc2)cc1
inactive: SK-MEL-2 melanoma 115% | EKVX NSCLC 101% | SN12C renal 90.8% | UO-31 renal 90.8% | TK-10 renal 93.9% | ACHN renal 100% | CAKI-1 renal 94.4% | A498 renal 89.5% | CCRF-CEM leukemia 85.1% | MOLT-4 leukemia 78.1%

CN(CCC(=O)/C(=C\c1ccccc1)c1ccc(Cl)cc1)Cc1ccccc1
inactive: SK-MEL-2 melanoma 58.4% | EKVX NSCLC 86.8% | TK-10 renal 51.8% | CAKI-1 renal 22.5% | A498 renal 46.1%
active: SN12C renal -9.91% | UO-31 renal -40.9% | ACHN renal -43.3% | CCRF-CEM leukemia -7.82% | MOLT-4 leukemia 6.05%

Cc1cc(C)on1
inactive: SK-MEL-2 melanoma 99.6% | EKVX NSCLC 99.2% | SN12C renal 99.6% | UO-31 renal 84.5% | TK-10 renal 103% | ACHN renal 104% | CAKI-1 renal 98.4% | A498 renal 121% | CCRF-CEM leukemia 96% | MOLT-4 leukemia 92.3%

CN(C)CCC(O)(Cc1ccccc1)c1ccccc1 (stereo not given)
inactive: SK-MEL-2 melanoma 100% | EKVX NSCLC 99.5% | SN12C renal 105% | UO-31 renal 87.8% | TK-10 renal 93.8% | ACHN renal 101% | CAKI-1 renal 83.6% | A498 renal 185% | CCRF-CEM leukemia 112% | MOLT-4 leukemia 102%

COc1cc2nc(Nc3ccc(F)cc3)nc(N)c2cc1OC
inactive: SK-MEL-2 melanoma 91% | EKVX NSCLC 106% | SN12C renal 92% | UO-31 renal 76.1% | TK-10 renal 95.2% | ACHN renal 101% | CAKI-1 renal 102% | A498 renal 63.6% | CCRF-CEM leukemia 81.4% | MOLT-4 leukemia 65.3%

COc1ccc(N(C)c2nc(Cl)nc3cnn(C)c23)cc1
active: A498 renal -9.16%
inactive: SK-MEL-2 melanoma 22.2% | EKVX NSCLC 46.1% | SN12C renal 27.8% | UO-31 renal 34% | TK-10 renal 50.9% | ACHN renal 23.9% | CAKI-1 renal 22.9% | CCRF-CEM leukemia 13% | MOLT-4 leukemia 14.9%

N#Cc1c(N)n2c(nc1=Nc1ccc(Cl)cc1)sc1cc(Cl)ccc12
inactive: SK-MEL-2 melanoma 69.8% | EKVX NSCLC 62.3% | SN12C renal 88.4% | UO-31 renal 61.3% | TK-10 renal 108% | ACHN renal 91.3% | CAKI-1 renal 75.5% | A498 renal 91.1% | CCRF-CEM leukemia 92% | MOLT-4 leukemia 27.8%

O=c1oc2ccc(Cl)cc2cc1-c1cs/c(=N/N=C\c2ccc(Cl)cc2)n1/N=C/c1ccc(Cl)cc1
inactive: SK-MEL-2 melanoma 92.6% | EKVX NSCLC 107% | SN12C renal 94% | UO-31 renal 90.1% | TK-10 renal 99.4% | ACHN renal 112% | CAKI-1 renal 110% | A498 renal 83.9% | CCRF-CEM leukemia 104% | MOLT-4 leukemia 93.8%

O=[N+]([O-])c1ccccc1C(O)Cc1ccc2ccccc2n1 (stereo not given)
inactive: SK-MEL-2 melanoma 108% | EKVX NSCLC 83.8% | SN12C renal 95.2% | UO-31 renal 66.6% | TK-10 renal 148% | ACHN renal 85.9% | CAKI-1 renal 88% | A498 renal 68%
active: CCRF-CEM leukemia -50.2% | MOLT-4 leukemia -6.33%

N#Cc1cccc(-c2nc3ccccn3c2NCCN2CCOCC2)c1
inactive: SK-MEL-2 melanoma 100% | EKVX NSCLC 104% | SN12C renal 96% | UO-31 renal 73.3% | TK-10 renal 101% | ACHN renal 98.3% | CAKI-1 renal 85.1% | A498 renal 99.1% | CCRF-CEM leukemia 92.5% | MOLT-4 leukemia 96.5%

CCCCCCCC/C=C/CCCCCCCC1=NCC[N+]1(CCO)CCO
inactive: SK-MEL-2 melanoma 102% | EKVX NSCLC 76.4% | SN12C renal 76% | UO-31 renal 65.4% | TK-10 renal 41.2% | ACHN renal 82.2% | CAKI-1 renal 52.5% | A498 renal 73.4% | CCRF-CEM leukemia 31.4% | MOLT-4 leukemia 41.7%

C=C1C(=O)O[C@H]2[C@H]1CC/C(COC(=O)/C=C\C(=O)NCc1ccc(Cn3c(=O)sn(-c4ccc(C#N)cc4)c3=O)cc1)=C\CC[C@@]1(C)O[C@@H]21
active: SK-MEL-2 melanoma -64.9% | EKVX NSCLC -56.9% | SN12C renal -93.8% | UO-31 renal -100% | TK-10 renal -85.1% | ACHN renal -100% | CAKI-1 renal -69.1% | A498 renal -8.82% | CCRF-CEM leukemia -18.1% | MOLT-4 leukemia -32.3%

COc1ccc(/C(C)=C(\c2ccc(Cl)cc2)c2ccc(OCCN3CCCC3)cc2)cc1F
inactive: SK-MEL-2 melanoma 59.9% | EKVX NSCLC 47% | SN12C renal 51.6% | UO-31 renal 28.9% | TK-10 renal 62% | ACHN renal 50.9% | CAKI-1 renal 22% | A498 renal 68% | CCRF-CEM leukemia 31.2%
active: MOLT-4 leukemia -5.27%

Cc1nc(Nc2ccc(S(=O)(=O)Nc3cc(C)on3)cc2)c2ccccc2n1
inactive: SK-MEL-2 melanoma 102% | EKVX NSCLC 90% | SN12C renal 102% | UO-31 renal 84.2% | TK-10 renal 99.7% | ACHN renal 107% | CAKI-1 renal 90.7% | A498 renal 94.3% | CCRF-CEM leukemia 103% | MOLT-4 leukemia 104%

c1ccc2c(c1)nc(-n1ccnc1)c1nc3ccccc3n12
inactive: SK-MEL-2 melanoma 88.7% | EKVX NSCLC 74.1% | SN12C renal 52.6% | UO-31 renal 46.1% | TK-10 renal 72.4% | ACHN renal 32.3% | CAKI-1 renal 56% | A498 renal 79.7% | CCRF-CEM leukemia 78% | MOLT-4 leukemia 74.9%

C=C1C(=O)O[C@H]2[C@H]1CC/C(Cn1cc(CNCCc3c[nH]c4ccccc34)nn1)=C\CC[C@@]1(C)O[C@@H]21
inactive: SK-MEL-2 melanoma 61.4% | EKVX NSCLC 97.2% | SN12C renal 95% | UO-31 renal 80.7% | TK-10 renal 94.9% | ACHN renal 87.4% | CAKI-1 renal 91.3% | A498 renal 103% | CCRF-CEM leukemia 16.4% | MOLT-4 leukemia 77.6%

OC(c1cccc(OCc2ccccc2)c1)c1nnc(-c2ccccc2)o1 (stereo not given)
inactive: SK-MEL-2 melanoma 100% | EKVX NSCLC 77.3% | SN12C renal 92.8% | UO-31 renal 68.1% | TK-10 renal 143% | ACHN renal 92.6% | CAKI-1 renal 95.2% | A498 renal 102% | CCRF-CEM leukemia 75.7% | MOLT-4 leukemia 105%

C=C(C)[C@@H]1CC[C@@]2(C(=O)O)CC[C@]3(C)C(CCC4[C@@]5(C)CCC(OS(=O)(=O)c6ccccc6)C(C)(C)C5CC[C@]43C)C12 (stereo not given in full)
inactive: SK-MEL-2 melanoma 70.3% | EKVX NSCLC 25.4% | SN12C renal 62.2% | UO-31 renal 48.5% | TK-10 renal 59.8% | ACHN renal 49.7% | A498 renal 84.2% | CCRF-CEM leukemia 62.4% | MOLT-4 leukemia 51.7%
active: CAKI-1 renal -15.5%
